In PubChem BioAssay (NCATS):
Records with an inconclusive call do not appear. Where a call stands in place of a potency, no number is given. Active and inactive are the calls of the source. The call rests on the fitted dose curve; in most records, active means well fitted inhibition curve with a large enough effect; inconclusive means small, poorly fitted or top-dose-only effect; inactive means flat fitted curve, though single readings scatter.

Each molecule was assayed against Calcium and integrin-binding protein 1 (Homo sapiens) (UniProt Q99828) (assay: Primary qHTS for Identification of Calcium Integrin Binding Protein 1 (CIB1) Competitor (AID 1508620;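 further: GST tagged CIB1 binding a fluorescein labelled alphaIIb integrin peptide tracer; top concentration of the series differs between compounds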)). Details: CIB1-GST / FITC-alphaIIb peptide fluorescence polarization; series mostly up to 114 µM.
In short: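 Fluorescence polarization competition: CIB1-GST (1 uM final) preincubated with compound 15 min at room temperature, then FITC-labeled alphaIIb peptide (100 nM final) added for another 15 min. Polarization read at Ex 480/Em 540.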

Chain of Calcium and integrin-binding protein 1 (Homo sapiens) (Q99828 whole entry, looked up): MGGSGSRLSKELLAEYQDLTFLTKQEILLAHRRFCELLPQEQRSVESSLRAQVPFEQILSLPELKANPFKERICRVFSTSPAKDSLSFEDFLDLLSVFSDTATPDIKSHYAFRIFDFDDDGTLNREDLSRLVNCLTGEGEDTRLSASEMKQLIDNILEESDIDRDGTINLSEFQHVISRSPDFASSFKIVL

| SMILES | Potency |
| --- | --- |
| COc1cccc(CCC(=O)NCCc2nc3ccccc3n2CCOc2ccc(C)cc2)c1 | inactive |
| Cc1nc(CN=C2NC3=C(C(=O)CCC3)C(c3[nH]ncc3Cl)N2)cs1 (stereo not drawn) | inactive |
| O=C(Nc1ccc(Cl)c(C(F)(F)F)c1)Nc1nnc(-c2cccnc2)s1 | inactive |
| N#Cc1no[n+]([O-])c1-c1ccccc1 | inactive |
| Cc1sc(C)c2c1C(=O)NS2(=O)=O | inactive |
| COc1ccc(Cn2ncc3c4sc(C)cc4n(C)c3c2=O)cc1F | inactive |
| O=c1c(Nc2ccc(Cl)c(Cl)c2)c(Nc2nnc(-c3ccncc3)s2)c1=O | inactive |
| Oc1ccc(CCc2ccccc2F)c2cccnc12 | inactive |
| O=C(NCCc1nc2ccccc2n1CCOc1ccc(F)cc1)C1CCCCC1 | inactive |
| Nc1cc(S(=O)(=O)N2CCN(S(=O)(=O)c3ccc4c(c3)OCCO4)CC2)ccn1 | inactive |
| COc1cc(O)c(C(CC(=O)N2CCCC(COc3ccc(F)cc3)C2)c2ccc3c(c2)OCO3)c(OC)c1 (stereo not drawn) | inactive |
| Cc1cc(C)nc(NC(=S)N2CCN(c3cc(C(F)(F)F)nc(C)n3)CC2)c1 | inactive |
| COc1cccc(C2c3c(ncn(-c4ccccc4Br)c3=N)Oc3ccc4ccccc4c32)c1 (stereo not drawn) | inactive |
| Cc1ccc(-c2ccc(=O)n(CC(=O)NCc3ncc[nH]3)n2)cc1 | inactive |
| CCOC(=O)CCC(=O)Nc1ncnc2c1C(c1ccccc1)c1c(ccc3ccccc13)O2 (stereo not drawn) | inactive |
| COc1cncc(NC(=O)c2cccs2)c1 | inactive |
| CCc1ccc(NC(=O)C(=O)NNC(=O)Cc2ccc(Cl)c(Cl)c2)cc1 | inactive |
| NC(=O)C1CCN(c2nc(-c3ccccc3)cs2)CC1 | inactive |
| COc1cccc(NC(=S)N2CCN(c3cc(C(F)(F)F)cc(C(F)(F)F)c3)CC2)n1 | inactive |
| Cc1cc(C)n2ncc(C(=O)Nc3ccc(Cl)c(Cl)c3)c2n1 | inactive |
| CN(C)CCCNc1ccc(NC(=O)c2cccs2)cn1 | inactive |
| N#Cc1ccc(C(=O)NCC(=O)OC(C(=O)Nc2cc(C(F)(F)F)ccc2Cl)c2ccccc2)cc1 (stereo not drawn) | inactive |
| Cc1ccnc(NC(=S)N[C@H]2CCN(c3cccc(C(F)(F)F)c3)C2)c1 | inactive |
